Results: PubChem BioAssay (NCI)
This is part of a sample that, as a whole, favours compounds with a hit. Of some 83,000 tested, about 20% had one in any assay.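 96-well plates, one dose, 48 hours. Percent growth reported; active if below 10.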 Active and inactive are the calls of the source.

How the values were obtained:
Test in all cases: NCI-60 one-dose screen, 48 h (100 = growth as untreated, 0 = no growth, -100 = all killed)
Conditions in all cases: 10 µM
HCT-15 colon = test system: HCT-15 colon
SNB-75 CNS = test system: SNB-75 CNS
SNB-19 CNS = test system: SNB-19 CNS
U251 CNS = test system: U251 CNS
PC-3 prostate = test system: PC-3 prostate
SK-MEL-5 melanoma = test system: SK-MEL-5 melanoma
UACC-62 melanoma = test system: UACC-62 melanoma
LOX IMVI melanoma = test system: LOX IMVI melanoma
SK-MEL-28 melanoma = test system: SK-MEL-28 melanoma

Measured: growth

Cc1cccc2cc(-c3cc(-c4ccccc4)nc(=O)[nH]3)c(Cl)nc12
inactive: HCT-15 colon 64.1% | SNB-75 CNS 89.1% | SNB-19 CNS 68% | U251 CNS 62.6% | PC-3 prostate 77.6% | SK-MEL-5 melanoma 96.3% | UACC-62 melanoma 80.1% | LOX IMVI melanoma 54.1% | SK-MEL-28 melanoma 103%

O=C1NC(=NC23CC4CC(CC(C4)C2)C3)N/C1=C\c1ccc2ncoc2c1
active: HCT-15 colon 0.0072% | SNB-75 CNS -8.6% | SNB-19 CNS 6.88% | PC-3 prostate 5.37% | SK-MEL-5 melanoma 1.95% | UACC-62 melanoma -71.4% | LOX IMVI melanoma 0.372% | SK-MEL-28 melanoma -18.6%
inactive: U251 CNS 10%

Cc1ccc(-c2nc3ccc(C(=O)N=Nc4c(O)[nH]c5ccc([N+](=O)[O-])cc45)cc3[nH]2)cc1
inactive: HCT-15 colon 104% | SNB-75 CNS 78.4% | SNB-19 CNS 55.4% | PC-3 prostate 60.8% | SK-MEL-5 melanoma 89.3% | UACC-62 melanoma 85.6% | LOX IMVI melanoma 54.9% | SK-MEL-28 melanoma 60.4%
active: U251 CNS 5.86%

COc1cccc(/C=N/NC(=O)c2ccc3nc(-c4ccc(Cl)cc4)[nH]c3c2)c1O
active: HCT-15 colon 4.8% | SNB-75 CNS -81.8% | SNB-19 CNS -98.6% | U251 CNS -90.8% | PC-3 prostate -55.1% | SK-MEL-5 melanoma -98% | UACC-62 melanoma -92% | LOX IMVI melanoma -97.2% | SK-MEL-28 melanoma -98.3%

Oc1ccc(/C=C2\CCCc3cc4ccc(O)cc4[o+]c32)c(O)c1
active: U251 CNS 8.94% | LOX IMVI melanoma -31.1%
inactive: HCT-15 colon 10.1% | SNB-75 CNS 91.9% | SNB-19 CNS 58% | PC-3 prostate 28.8% | SK-MEL-5 melanoma 69.6% | UACC-62 melanoma 25% | SK-MEL-28 melanoma 33.9%

OCc1[nH]nc2cc(Nc3ncc4ccc(Br)c(OC5CCC(O)CC5)c4n3)ccc12 (stereo not drawn)
active: HCT-15 colon -5.87% | SNB-75 CNS -44.1% | SNB-19 CNS 6.37% | U251 CNS 8.55% | PC-3 prostate 9.54% | SK-MEL-5 melanoma -99.1% | UACC-62 melanoma -89.2% | LOX IMVI melanoma -81.5% | SK-MEL-28 melanoma -68.7%

O=C(N/N=C/c1ccc(B(O)O)o1)c1[nH]c2ccc(Br)cc2c1-c1ccccc1
inactive: HCT-15 colon 16.1% | SNB-75 CNS 98.1% | SNB-19 CNS 40.7% | U251 CNS 10.1% | PC-3 prostate 19.2% | SK-MEL-5 melanoma 11.5% | UACC-62 melanoma 19.4% | LOX IMVI melanoma 32.9% | SK-MEL-28 melanoma 62.1%

Cc1ccc(CSc2nc(Cl)c(C#N)c(-c3ccc(F)cc3)n2)cc1
inactive: HCT-15 colon 54.4% | SNB-75 CNS 126% | SNB-19 CNS 89.3% | U251 CNS 68.8% | PC-3 prostate 42.6% | SK-MEL-5 melanoma 77.6% | UACC-62 melanoma 77.2% | LOX IMVI melanoma 85.8% | SK-MEL-28 melanoma 93.9%

CC(=O)c1cc(C(=O)N2c3ccccc3Sc3ccccc32)n2ccc(C)cc12
active: SK-MEL-5 melanoma -36.3% | LOX IMVI melanoma -40%
inactive: HCT-15 colon 10.5% | SNB-75 CNS 83.1% | SNB-19 CNS 49.8% | U251 CNS 36.1% | PC-3 prostate 28.3% | UACC-62 melanoma 23.8% | SK-MEL-28 melanoma 48.7%

NC(=Nc1ccc(OCCCCCCCCn2ccnn2)cc1)c1ccccc1
inactive: HCT-15 colon 15.8% | SNB-75 CNS 61.2% | SNB-19 CNS 41.7% | U251 CNS 12.2% | PC-3 prostate 35.8% | UACC-62 melanoma 41.8% | LOX IMVI melanoma 26.6% | SK-MEL-28 melanoma 49.2%

CCCn1c(=O)c2[nH]c(-c3ccc(OCc4nc5ccc(C#N)cc5[nH]4)cc3)nc2n(CCC)c1=O
inactive: HCT-15 colon 84.7% | SNB-75 CNS 84.9% | SNB-19 CNS 80.8% | U251 CNS 70.6% | PC-3 prostate 55.4% | SK-MEL-5 melanoma 83.4% | UACC-62 melanoma 49.2% | LOX IMVI melanoma 46.5% | SK-MEL-28 melanoma 90.8%
